# Only some compounds are listed: those with a hit (about 11% of all), similar ones and a draw of the others.
# HPGD inh: qHTS Assay for Inhibitors of HPGD (15-Hydroxyprostaglandin Dehydrogenase). 15-hydroxyprostaglandin dehydrogenase [NAD(+)] (Homo sapiens), P15428. purified HPGD, NADH fluorescence kinetic, PGE2 substrate. Potency, µM, inactives show at the highest dose activity change, negative = inhibition, most hits filed as inhibitors. actives 4.3% (n = 150,000). AID 894, 2007; further: potency means the concentration at half of the fitted maximal effect
#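 20 nM HPGD preincubated 15 min at room temperature with compound in 50 mM Tris-HCl pH 8, 0.01% Tween 20. Started with 1 mM NAD+ and 30 uM prostaglandin E2; NADH fluorescence (360/450 nm) read 5 times over 30-s intervals, last minus first.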
# ALDH1A1 block: qHTS Assay for Inhibitors of Aldehyde Dehydrogenase 1 (ALDH1A1) | Aldehyde dehydrogenase 1A1 (Homo sapiens), P00352 | Purified ALDH1A1, NADH fluorescence, propionaldehyde substrate | Potency, µM (highest dose often 75.3 µM), for inactives: top-dose activity, negative = inhibition, actives largely listed as inhibitors | actives 7.3% (n = 220,000) | AID 1030, 2008;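 further: potency means the concentration at half of the fitted maximal effect; plate controls were no enzyme wells and a reference inhibitor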
# Target sequence (P00352 whole entry, looked up): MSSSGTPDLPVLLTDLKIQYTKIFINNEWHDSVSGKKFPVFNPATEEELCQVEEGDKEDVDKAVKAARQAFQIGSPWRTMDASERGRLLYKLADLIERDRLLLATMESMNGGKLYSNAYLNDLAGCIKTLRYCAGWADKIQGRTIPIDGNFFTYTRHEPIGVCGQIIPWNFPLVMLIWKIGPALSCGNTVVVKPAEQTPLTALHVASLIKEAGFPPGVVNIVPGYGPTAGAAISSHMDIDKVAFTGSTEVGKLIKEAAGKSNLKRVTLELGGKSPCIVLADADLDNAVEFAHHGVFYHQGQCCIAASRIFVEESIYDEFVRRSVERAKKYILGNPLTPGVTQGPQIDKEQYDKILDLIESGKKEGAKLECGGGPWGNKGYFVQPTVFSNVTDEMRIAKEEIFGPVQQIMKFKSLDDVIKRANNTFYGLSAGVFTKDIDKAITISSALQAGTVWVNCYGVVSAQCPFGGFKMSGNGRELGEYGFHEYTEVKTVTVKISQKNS
# PNC inhibitor: High Content Assay for Compounds that inhibit the Assembly of the Perinucleolar Compartment | AID 2417, 2010 | actives 3.1% (n = 140,000) | activity change (PNC), negative = inhibition, % at 10 µM | PC3M PTB-GFP, PNC prevalence imaging, 16 h; active compounds read low;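 active means readout at or below -70, meaning at least 70% loss of cells showing the perinucleolar compartment, a nuclear body marking cancer cells; inconclusive means readout between -30 and a set limit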;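 further: plate controls were DMSO wells for no effect and camptothecin positive control wells for full effect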
#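 Read-out is percentage of cells bearing a perinucleolar compartment, from automated 20x imaging of fixed, Hoechst-stained PC3M PTB-GFP cells. Cells were seeded 4 h, then exposed 16 h to compound (23 nl of library stock) in duplicate plates.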
# * hit, by the source's call; ? = inconclusive; . = no result given; ! = not active in a repeat; [ ] = another dose, or the depositor's remark. Unless noted, the call rests on the fitted dose curve; in most records, active means well fitted inhibition curve with a large enough effect (not every such curve was filed as active); inconclusive means small, poorly fitted or top-dose-only effect, or another doubt; inactive means no such curve, though single readings can be large or run the other way. Unless noted, on the % scale 0 is the no-effect control and ±100 the full control effect.
SMILES,HPGD inh,ALDH1A1 block,PNC inhibitor
Cc1ccc2cccc(NC(=S)NC(=O)c3ccnn3C)c2n1,-2%,10µM*,-21
COc1ccc(S(=O)(=O)Nc2ccc(S(=O)(=O)Nc3nc(C)cc(C)n3)cc2)cc1OC,-9%,0%,27
COc1ccccc1N1CCN(C(=O)c2ccccc2Oc2ccccc2)CC1,-18%,0.56µM*,?
CC(C)NC(=O)N1CCC2(CC1)CCN(C(=O)c1cc(C(F)(F)F)cc(C(F)(F)F)c1)CC2,-11%,3%,.
COc1cc(/C=C2/SC(=S)N(CC3CCCO3)C2=O)ccc1O (stereo not drawn),25µM*,0.14µM*,-16
O=C(NNc1ncc(C(F)(F)F)cc1Cl)c1c(Cl)cccc1Cl,-4%,3%,-13
COC(=O)C1=C(COc2ccc(C=O)cc2OC)NC(=O)NC1c1cc(C)ccc1C (stereo not drawn),-6%,6.3µM*,2
COc1ccc(S(=O)(=O)NCC2CCC(C(=O)NCc3ccco3)CC2)cc1 (stereo not drawn),.,13%,?
C=CCNC(=S)NNc1nc2c(c(=O)[nH]1)C1(CCCC1)Cc1ccccc1-2,?,3.5µM*,-9
O=C(NCc1cccnc1)c1ccc(Cl)cc1[N+](=O)[O-],-3%,5%,?
CCOc1ccc(C(=O)NCC(=O)OCC(=O)N2CCCCC2)cc1,-3%,6%,32
CCN(C(=O)COC(=O)c1ccc(S(=O)(=O)N2CCCc3ccccc32)cc1)C1CCS(=O)(=O)C1 (stereo not drawn),.,8%,.
Cc1cc(=O)oc2cc(OCc3ccc(C(=O)N4CCN(c5ccccc5)CC4)cc3)ccc12,?,?,16
O=C(CSc1nncs1)NC(=O)NC1CCCC1,.,4%,.
O=C(COc1ccc(OCc2ccccc2)cc1)NN=C1CCCC1,.,8.9µM*,.
CCOC(=O)C1CCCCN1Cc1cccc(C(F)(F)F)c1 (stereo not drawn),-7%,?,?
Cc1ccc(C(C(=O)NC2CCCCC2)N2CCCC2)cc1 (stereo not drawn),-15%,11%,-112*
COc1cc(/C=C(\C#N)C(=O)N2CCOCC2)ccc1OCc1ccccc1,.,-15%,.
O=C(c1ccccc1SCc1ccccc1)N1CCCCCC1,.,3%,.
O=C(NNS(=O)(=O)c1ccc(Cl)cc1)c1ccc(S(=O)(=O)N2CCCCC2)cc1,-6%,?,7
Cc1cc(=O)n2nc(-c3ccc(C(F)(F)F)cc3)sc2n1,-18%,-2%,23
CCCn1c(=S)[nH]c2cc(OC)c(OC)cc2c1=O,-9%,?,35
Cc1ccc(NCc2nnc(SCC(=O)N3CCc4ccccc43)n2C)cc1,0%,8.9µM*,-12
Cc1cc(Cl)ccc1NC(=O)CSc1nnc(Cc2cccs2)n1Cc1ccco1,-13%,?,?
COc1cccc(/C=N/Nc2ccc(S(=O)(=O)O)cc2)c1O,32µM*,10µM*,-11
SMILES,HPGD inh,ALDH1A1 block,PNC inhibitor
CN(C)CCC(=O)c1ccc(Cl)cc1,16µM*,0.11µM*,?
Cc1nn(-c2ccccc2)c2c1C(c1c(C)[nH]c(C#N)c1C)C(C#N)=C(N)O2 (stereo not drawn),-4%,15%,?
CCN(C(=O)c1cc2cccc(OC)c2oc1=O)c1ccccc1,22µM*,-2%,23
CCOC(=O)c1ccc(NC(=O)N2CCN(c3ccccc3OC)CC2)cc1,.,-5%,.
Cc1snc2sc(C(=O)c3ccc(Br)cc3)c(N)c12,-11%,6%,16
S=c1[nH]nc(-c2cccc(Br)c2)o1,-22%,6.3µM*,?
Clc1ccc(Cl)c(OCc2cc(-c3ccccc3Cl)on2)c1,1%,6%,16
O=C(Cn1cnc2c(nnn2Cc2ccc(F)cc2)c1=O)NCc1ccc(F)cc1,.,13%,.
O=C(c1ccco1)N1CCN(c2ncnc3c2nnn3Cc2ccccc2Cl)CC1,35µM*,?,347
CN(C)Cc1nsc(N(C)C)n1,1%,-6%[13.5 µM],.
COCC(=O)n1nc(-c2ccccc2)nc1NCc1ccc(N(C)C)cc1,.,-7%,.
O=C1CSc2ccc(C(=O)Nc3cccc(S(=O)(=O)Nc4ccc(Br)cc4)c3)cc2N1,.,10µM*,.
Cn1c(-c2ccc(F)cc2)cnc1NCc1cc2c(cc1[N+](=O)[O-])OCO2,-17%,3%,?
O=C(CC(c1ccccc1)C1CCCCC1=O)c1ccco1 (stereo not drawn),?,?,-14
C=CCc1ccccc1OCC(O)CN1CCN(C(=O)OCC)CC1 (stereo not drawn),-16%,20µM*,?

# Source: PubChem
